Inconclusive results are not listed. A call without a number means that no potency is given here. Calls of active or inactive are those of the source. Calls come from the whole dose curve; as a rule, active = well fitted cell-killing curve with a large enough effect; inconclusive = small, poorly fitted or top-dose-only effect; inactive = no such curve, though single readings can be large or run the other way. Where a SMILES comes first, the peptide text is derived from it. [ ]: non-standard residue; d: D form. pGlu = O=C1CC[C@@H](C(=O)O)N1
Potency is the fitted concentration of half-maximal effect.

The assay is described as follows: qHTS of pediatric cancer cell lines to identify multiple opportunities for drug repurposing: Primary screen for Rh41 cells (AID 1347108).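 For activity change, negative = cytotoxic: luminescence drop marks cytotoxic hits.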 Note: nearly all actives have a fitted effect of over 70% in size. The following applies: Rh41 rhabdomyosarcoma viability, CellTiter-Glo luminescence, 48 h; series mostly up to 46 µM. The text has this:
Drug repurposing or repositioning has been offered as a strategy for drug development in oncology programs. This approach has special potential for childhood cancers and other rare or orphan diseases, where the expected return on new drug development has been a disincentive to pharmaceuticals. […] In this project we exploit the poly-pharmacology of drugs to discover new indications via phenotypic screening of a panel of 19 well-characterized cell lines derived from solid tumors seen in children and adolescents. The goal is to identify approved drugs with previously unrecognized anticancer properties that has the potential to reveal new mechanisms and biological processes involved in carcinogenesis or drug resistance. We employed a titration-based paradigm (quantitative high-throughput screening or qHTS), where all compounds were tested at multiple concentrations for their effect on cell viability. Concentration-response curves (CRCs) were derived directly from the primary screen, and both potency and efficacy values were used to identify compounds with robust bioactivity profiles. We screened the NIH Chemical Genomics Center (NCGC) Pharmaceutical Collection (NPC) and Mechanism Interrogation Plate (MIPE) small molecule collections of approved and investigational compounds against these cell lines; and measured metabolically active cells after 48 hours of compound treatment as a proxy for cell viability. […] Assay Submitter: Nathalia J. Martinez, National Center for Advancing Translational Sciences, National Institutes of Health, Rockville, MD, USA; email: natalia.martinez@nih.gov Shen, M et al. Quantitative high-throughput phenotypic screening of pediatric cancer cell lines identifies multiple opportunities for drug repurposing. Oncotarget 2017 Dec 19;9(4):4758-4772. PMID 29435139.
The cells were obtained from University of North Carolina (UNC), Pediatric Preclinical Testing Program (PPT), and Coriell Institute (CI). qHTS cell viability assay: Cells were assayed in growth media at a density of 500-1,000 cells/well. Five microliters of cells were dispensed into 1,536-well, white, solid-bottom, TC-treated plates (Greiner Bio One) using a multidrop dispenser and incubated at 37 degrees C, 5% CO2, under a humidified atmosphere for 5 hours. Twenty-three nanoliters of compounds and controls (neutral control DMSO or positive control bortezomib at final concentration of 2.3 µM) were subsequently transferred by Kalypsys pintool. For primary screens, the MIPE collection was tested at 11-point dilutions (final concentrations range from 0.78 nM to 46 µM) and the NPC collection at 8-point dilutions (final concentrations range from 0.59 nM to 46 µM). Compounds tested in follow-up screens were assayed at 11-point dilutions. Cells were incubated for 48 hours, followed by addition of 3 µL of CellTiter-Glo (Promega). After a 15 min incubation at room temperature, samples were analyzed for luminescence intensity using a ViewLux High-throughput CCD imager equipped with clear filters.
(In qHTS, concentration-response curves come from the screen itself.)
Take `Cc1nc(C2CCCCC2)c(-c2ccc(S(N)(=O)=O)c(F)c2)o1`: the Potency result was “inactive”. The same measure, in the same setting: for `CC1(C)O[C@@H]2C[C@H]3[C@@H]4CCC5=CC(=O)C=C[C@]5(C)[C@@]4(F)[C@@H](O)C[C@]3(C)[C@]2(C(=O)CO)O1` the value was “inactive”; for `CN1CCC(Nc2ncc3ncnc(Nc4ccc(F)c(Cl)c4)c3n2)CC1`, “inactive”; for `O=C(OCC(COC(=O)c1cccnc1)(COC(=O)c1cccnc1)COC(=O)c1cccnc1)c1cccnc1`, “inactive”. Same read-out and setting: then `CN1CCCN=C1/C=C/c1cccs1`, with “inactive”; and `CCOc1ccc(NS(=O)(=O)c2ccc(N)cc2)nn1`, with “inactive”; and `CN1C(=O)CC(C)(c2ccccc2)C1=O` (stereo not given), with “inactive”.

As for `Cc1ccc(CCn2c3c(c4cc(Cl)ccc42)CN(C)CC3)cn1`, the Potency result was “inactive”.

As for `CN(C)C(=O)CNC(=O)Cc1ccccc1`, the Potency entry was “inactive”.

For `Cc1oc(=O)oc1COC(=O)[C@@H]1N2C(=O)[C@@H](NC(=O)[C@H](N)c3ccccc3)[C@H]2SC1(C)C`, the Potency result is “inactive”. For `CCOC(=O)Cn1cccc1-c1nc(-c2ccc(OC)cc2)c(-c2ccc(OC)cc2)s1`, the Potency entry was “inactive”. For the compound `C[C@H](N)C(=O)N[C@@H](C)C(=O)NC1[C@H]2CN(c3nc4c(cc3F)c(=O)c(C(=O)O)cn4-c3ccc(F)cc3F)C[C@@H]12` (stereo not given in full), the Potency entry was “inactive”.

Turning to `CCS(=O)(=O)c1ccc(OC)c(C(=O)OC)c1`, the Potency entry was “inactive”. Turning to `C1=CC2C3C=CC(C3)C2C1` (stereo not given), the Potency result was “inactive”. Still for that read-out and setting: for `CC(C)=CCC/C(C)=C/CC/C(C)=C/CCC(=O)OC/C=C(\C)CCC=C(C)C` the value was “inactive”. Still for that read-out and setting: then `COc1c(N2C[C@@H]3CCCN[C@@H]3C2)c(F)cc2c(=O)c(C(=O)O)cn(C3CC3)c12`, with “inactive”; and `[O-][n+]1cccc(/C(Cl)=N/OC[C@@H](O)CN2CCCCC2)c1`, with “inactive”. Take `CN1CCCN(C(c2ccccc2)c2ccc(Cl)cc2)CC1` (stereo not given): the Potency result was “inactive”.

For the compound `N#CSCC(=O)O`, the Potency result was “inactive”. Regarding `CC(=O)N[C@@H](CCC(N)=O)C(=O)O`, the Potency entry is “inactive”.

With `N=C(N)c1ccc(OCCCOc2ccc(C(=N)N)cc2)cc1`, the Potency entry is “inactive”. Same read-out and setting: for `O=C(c1cc(O)c(O)c(O)c1)c1ccc(O)c(O)c1O` the value was “inactive”; for `C[C@@H]1C[C@H]2[C@@H]3CCC4=CC(=O)C=C[C@]4(C)[C@@]3(F)[C@@H](O)C[C@]2(C)[C@@]1(O)C(=O)COC(=O)c1ccncc1`, “inactive”; for `CC1CCCCN1CCCOC(=O)c1ccc(OC2CCCCC2)cc1` (stereo not given), “inactive”.

`CC(C)NCCCC1(C(N)=O)c2ccccc2-c2ccccc21`: the Potency result was “inactive”. Same read-out and setting: then `Oc1ccccc1`, with “inactive”. For the compound `OCc1cccnc1`, the Potency entry was “inactive”. Regarding `CC1CN(c2cc3c(cc2F)c(=O)c(C(=O)O)cn3-c2ccc(F)cc2F)CCN1` (stereo not given), the activity change, negative = cytotoxic was 11.4% [at 4.84 µM] (inactive). With `Clc1ccc2c(c1)Nc1ccccc1S2`, the Potency entry was “inactive”.

For the compound `C#CC(C)(CC)OC(=O)c1ccccc1C(=O)O` (stereo not given), the Potency entry is “inactive”.

On to `CC[N+](CC)(CC)CCOC(=O)C(C1CCCC1)C1CCCC1`, for which the Potency entry is “inactive”. Same read-out and setting: for `CN(C)CCOC1=Cc2ccccc2Sc2ccc(Cl)cc21` the value was “inactive”; for `CCCN(CCC)C(=O)C(CCC(=O)OCCCN1CCN(CCOC(=O)Cc2c(C)n(C(=O)c3ccc(Cl)cc3)c3ccc(OC)cc23)CC1)NC(=O)c1ccccc1` (stereo not given), “inactive”; for `CC(C)Cc1ccc(C(C)C(=O)OCc2ccccn2)cc1` (stereo not given), “inactive”. Same read-out and setting: for `CO[C@@H]1[C@@H](OC)[C@H](C)[C@@](O)(CC(=O)O)O[C@H]1[C@H](C)[C@H]1O[C@@]2(CC[C@@](C)([C@H]3CC[C@@](C)([C@@H]4O[C@@H]([C@H]5O[C@](C)(O)[C@H](C)C[C@@H]5C)C[C@@H]4OC4C[C@H](OC)[C@@H](OC)[C@H](C)O4)O3)O2)C[C@H](O)[C@H]1C` (stereo not given in full) the value was 4.22 µM (active); for `CC(C)OP(=O)(CP(=O)(OC(C)C)OC(C)C)OC(C)C`, “inactive”; for `COC(=O)/C=C(/C)N`, “inactive”. `O=C(Nc1ccc(S(=O)(=O)N2CCOCC2)cc1)c1cc(Cl)ccc1NS(=O)(=O)c1ccc(Cl)s1`: the Potency entry is “inactive”. Same read-out and setting: then `CCNC(=O)[C@@H]1CCCN1C(=O)[C@H](CCCN=C(N)N)NC(=O)[C@H](CC(C)C)NC(=O)CNC(=O)[C@H](Cc1ccc(O)cc1)NC(=O)[C@H](CO)NC(=O)[C@H](Cc1c[nH]c2ccccc12)NC(=O)[C@H](Cc1cnc[nH]1)NC(=O)[C@@H]1CCC(=O)N1` ([pGlu]HWSYGLRP-NHEt), with “inactive”; and `O=C(COCCOCCOCC(=O)Nc1c(I)cc(I)c(C(=O)O)c1I)Nc1c(I)cc(I)c(C(=O)O)c1I`, with “inactive”.

Values taken from PubChem BioAssay (NCATS).
